Screening data deposited in PubChem BioAssay by National Center for Advancing Translational Sciences (NCATS).
Only some compounds are listed: those with a hit (about 15% of all), similar ones and a draw of the others.
Sm TGR inh: inhibitors of Schistosoma mansoni thioredoxin glutathione reductase | Q962Y6 | purified TGR, DTNB reduction, TNB absorbance 405 nm | Potency, µM (doses to about 114 µM), inactives show at the highest dose activity change, negative = inhibition, most hits filed as inhibitors | 360,000 compounds, 3% hits | AID 485364; note: potency is the fitted concentration of half-maximal effect; % is set by controls: 0 for no effect and ±100 for the full control effect; nearly all actives have a fitted effect of over 60% in size
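Kinetic colorimetric format: TGR-catalysed, NADPH-driven DTNB reduction monitored via TNB absorbance. Enzyme dispensed at 20 nM; compound exposure 15 min at room temperature before reaction start.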
HCV inhibitor: inhibitors of hepatitis C virus infection; 340,000 compounds, 3.4% hits; Potency, µM (highest dose often 41.8 µM), for inactives: at the highest dose activity change, negative = inhibition, hits mostly inhibitors; Huh7.5.1 HCVcc-Cre infection, luciferase reporter, 44 h; note: potency is the fitted concentration of half-maximal effect; % is set by controls: 0 for no effect and ±100 for the full control effect
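HCVcc-Cre virus at an moi near 0.5 was added right after compound to cells cultured 4 h from seeding (1,000 cells/well). Luciferase activity was determined 44 h later, 15 min after substrate addition at RT.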
SARS PLP yeast: inhibitors of SARS-CoV papain-like protease in yeast | 330,000 compounds, 0.19% hits | AID 485353 | Potency, µM (top dose mostly 32.9 µM), for inactives: at the highest dose activity, positive = growth rescue, hits mostly activators | S. cerevisiae expressing SARS-CoV PLpro, growth rescue; calls by dose curve; note: potency is the fitted concentration of half-maximal effect; 0% is about no effect; nearly all actives have a fitted effect of over 55% in size
Pf growth 48h: inhibits P. falciparum growth in the first generation, 48 h. AID 504832. 310,000 compounds, 5.9% hits. Potency, µM (top dose mostly 28.7 µM), for inactives: top-dose activity change, negative = inhibition, most hits filed as inhibitors. P. falciparum luciferase growth in erythrocytes, 48 h; note: potency is the fitted concentration of half-maximal effect; % is set by controls: 0 for no effect and ±100 for the full control effect
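Here the parasites carry a stable luciferase gene and grow inside erythrocytes in Albumax-based RPMI medium with compound for one erythrocytic cycle. Activity is scored as loss of luminescent signal.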
Pf growth 96h: P. falciparum growth inhibition at 96 hours; P. falciparum luciferase reporter growth, 96 h; Potency, µM (top dose mostly 28.7 µM), for the others: at the top dose activity change, negative = inhibition, hits mostly inhibitors; 320,000 compounds, 6.9% hits; AID 504834; note: potency is the fitted concentration of half-maximal effect; % is set by controls: 0 for no effect and ±100 for the full control effect
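Infected RBCs, 2% Hct / 0.05% parasitemia final; luciferase-reporter P. falciparum; cpd 96 h, 37 C, 5% CO2; luciferase detection reagent; luminescence.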
HCMV inh: human cytomegalovirus inhibition; HFF cells, HCMV-luciferase reporter, 72 h; stronger effect = lower value; activity change, negative = inhibition, % at 57.5 µM; 410,000 compounds, 4.5% hits; AID 1259415; in the data active = activity change below about -60%; inconclusive = no clear call, values can overlap the other calls; inactive = above about -39%; note: % is set by controls: 0 for no effect and ±100 for the full control effect
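Screen run at 2 compound doses on HFFs infected with reporter HCMV, MOI 1 PFU/cell. Luciferase activity from cell lysates at 72 h post infection gave inhibition relative to buffer-only and Salinomycin wells.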
An asterisk follows results filed as active. Unless noted, calls come from the whole dose curve; as a rule, active = well fitted curve in the direction sought with a large enough effect; inconclusive = small, poorly fitted or top-dose-only effect, or another doubt; inactive = no such curve, though single readings can be large; an effect the other way counts as inactive or inconclusive.

How did COc1ccc(C(=O)Nc2ccc(NC(=O)c3cccs3)cc2)cc1Cl do in these assays?
Sm TGR inh: -0.3%; HCV inhibitor: -12.4%; SARS PLP yeast: 3.7%; Pf growth 48h: -9.2%; Pf growth 96h: inconclusive; HCMV inh: -75.9*

Results for COCCn1nnnc1C(C(C)C)N(Cc1cccnc1)Cc1ccccc1Cl (configuration not stated) ?
Sm TGR inh: inconclusive; HCV inhibitor: inconclusive; SARS PLP yeast: 0.8%; Pf growth 48h: 10.4µM*; Pf growth 96h: -0.4%; HCMV inh: 0.6

What do the screens show for `Cc1ccc(Cn2nnnc2CN2CCC(O)(c3ccc(F)cc3)CC2)cc1`?
Sm TGR inh: inconclusive; HCV inhibitor: -21.4%; SARS PLP yeast: -4.3%; Pf growth 48h: 13.1µM*; Pf growth 96h: 36.2%; HCMV inh: 14.0

Results for Cn1cc([N+](=O)[O-])c(C(=O)Nc2nc(-c3ccc(Cl)cc3)cs2)n1 ?
Sm TGR inh: 0.4%; HCV inhibitor: 3.98µM*; SARS PLP yeast: -4.9%; Pf growth 48h: 41.0%; Pf growth 96h: 0.0%; HCMV inh: -96.4*

Results for Cc1cccc(C)c1NC(=O)C(Cl)=C(Cl)Cl ?
HCV inhibitor: -26.1%; SARS PLP yeast: -0.9%; Pf growth 48h: -13.4%; Pf growth 96h: -27.1%; HCMV inh: -89.0*

What do the screens show for `O=C(O)c1cc(NCc2ccccc2)ccc1N1CCOCC1`?
Sm TGR inh: -2.2%; HCV inhibitor: 19.4%; SARS PLP yeast: -6.4%; Pf growth 96h: -3.6%; HCMV inh: 38.9

How did N#Cc1ccccc1OCC(=O)N1CCN(c2ccccc2)CC1 do in these assays?
Sm TGR inh: 9.0%; HCMV inh: -5.8

How did Cc1cccc(Cl)c1OCCCN1CCOCC1 do in these assays?
Sm TGR inh: 51.3%; HCV inhibitor: 5.6%; SARS PLP yeast: -5.1%; Pf growth 48h: 12.6%; Pf growth 96h: 3.7µM*; HCMV inh: -13.3

Results for O=C(Nc1ccc(F)cc1)C(c1ccnc2ccccc12)N1CCN(c2cccc(C(F)(F)F)n2)CC1 (configuration not stated) ?
HCMV inh: -2.7

What do the screens show for `N#Cc1cnn(-c2cccc(Cl)c2)c1-n1cccc1`?
Sm TGR inh: 5.2%; HCV inhibitor: 4.4%; SARS PLP yeast: -0.8%; Pf growth 48h: 12.1%; Pf growth 96h: 5.5%; HCMV inh: 6.5

How did COC(=O)C1CCN(C2CN(Cc3cn(Cc4ccc(C(F)(F)F)cc4)nn3)S(=O)(=O)C2)CC1 (configuration not stated) do in these assays?
HCMV inh: -11.1

What do the screens show for `Cc1cc(C)c(C(=O)COc2cccnc2[N+](=O)[O-])cc1C`?
Sm TGR inh: 15.8µM*; HCV inhibitor: 20.1%; SARS PLP yeast: 2.7%; Pf growth 48h: 5.8%; HCMV inh: -33.3

Results for O=C(CCCN1C(=O)NC2(CCCC2)C1=O)NCc1ccccc1 ?
Sm TGR inh: -0.4%; HCV inhibitor: inconclusive; SARS PLP yeast: -2.2%; Pf growth 48h: inconclusive; Pf growth 96h: 12.9%; HCMV inh: 8.6

Results for CN(CC(=O)Nc1cc(Cl)ccc1-n1cncn1)Cc1ccccc1N1CCOCC1 ?
HCMV inh: -4.7
